# This is a sample that favours compounds with a hit; in the whole collection about 0.68% have one here.
# Mtb hypoxia rep = Mtb hypoxia fluorescent reporter inhibition; M. tuberculosis hypoxia-regulated fluorescent reporter, fluorescence; fluorescence inhibition, % (test concentration not listed); 300,000 compounds, 0.1% hits; AID 1159583; in the data active = fluorescence inhibition mostly above about 23%, no sharp cut-off; inactive = mostly below about 17%
# Sa RN4220 lethal = kills Staphylococcus aureus RN4220. 330,000 compounds, 0.33% hits. S. aureus RN4220 growth, OD600, 16 h. inhibition, % (concentration not given with the values). AID 1259311; in the data active = inhibition above about 85%
# ugtP null kill = growth inhibition of S. aureus ugtP deletion strain | S. aureus RN4220 ugtP deletion, OD600 growth, 16 h | 330,000 compounds, 0.54% hits | growth inhibition, % (concentration not given with the values); in the data active = growth inhibition above about 68%
# Hits are given with their value; i = inactive; nt = not tested or not shown.
SMILES,Mtb hypoxia rep,Sa RN4220 lethal,ugtP null kill
Cc1cc(CNC(=O)C2(C(F)(F)F)CC(=CCc3ccccc3)CCCO2)nn1C (stereo not given),i,i,i
CC(C)NC(=O)N(C)CC1Oc2ccc(NC(=O)Nc3ccc(C(F)(F)F)cc3)cc2C(=O)N(C(C)CO)CC1C (stereo not given),i,i,i
Brc1ccc2[nH]c3c(N4CCc5ccccc5C4)ncnc3c2c1,i,i,97.1
O=C(NCc1ccccc1)C1=CC(c2csc3ccccc23)CC(OCc2ccc(CO)cc2)O1 (stereo not given),i,i,i
Cc1ccnc(NS(=O)(=O)c2ccc(NC(=O)C3CCCCC3)cc2)n1,i,i,i
CC(=NNc1nc(-c2ccccc2O)nc2ccccc12)c1ccccc1,i,i,i
Cc1nn(C)c(C(=O)NN=Cc2cc3c(cc2Br)OCO3)c1Br,i,i,i
CC1CCC(C(C)C)C(OC(=O)Cn2c(-c3ccc(Cl)cc3)[n+](C)c3ccccc32)C1 (stereo not given),nt,100,100
O=C(CSc1nccc(-c2cccs2)n1)Nc1ccc(F)c(Cl)c1,i,i,89
Cc1noc(C)c1COC(=O)C(C)NS(=O)(=O)c1ccc(Cl)c(Cl)c1 (stereo not given),i,i,i
COc1ccc(C(=O)c2ccc(Cl)cc2)c2ccccc12,nt,i,96
CCn1c(SCC(=O)NN=C/C=C/c2ccccc2[N+](=O)[O-])nnc1-c1ccccc1,i,i,i
Fc1ccc(-c2csc(C=Cc3ccc4c(c3)OCO4)n2)cc1,i,i,i
Cc1ccc(S(=O)(=O)N2C(c3ccc(Cl)cc3)CC=C(C(=O)O)C2c2ccc(Cl)cc2)cc1 (stereo not given),i,i,i
CCNC(=S)NNC(=O)c1cc(-c2ccc(OC)cc2)nc2ccccc12,i,i,i
O=[N+]([O-])c1cc(C(F)(F)F)cc([N+](=O)[O-])c1NCCNC(=S)Nc1ccc(Cl)c(Cl)c1,i,98.7,99.9
Cc1ccccc1C(=O)Nc1nnc(CC(=O)NN=Cc2ccco2)s1,i,i,i
CC=CC(=O)Nc1cccc(C2=NOC3(C2)CC(C(N)=O)N(C(=O)CCCCC)C3)c1 (stereo not given),i,i,i
C=CCNC(=O)C1CC1(c1cccc(C)c1)c1cccc(C)c1 (stereo not given),i,i,i
COC(=O)CN1C(=O)C2C(C=Cc3ccccc3)N3C(=O)CN(CCO)C(=O)[C@@]3(Cc3ccccc3)C2C1=O (stereo not given in full),i,i,i
Cc1ccccc1OCC(=O)NN=Cc1c(C)nn(-c2ccccc2)c1Cl,i,i,i
CCCCn1c(=O)c(C(=O)Nc2ccccn2)c(O)c2ccccc21,i,i,i
C=CS(=O)(=O)N(Cc1ccccc1)C(CO)CC(C)C (stereo not given),i,i,i
O=C(O)c1ccc(/C=C/c2nc3ccccc3c(=O)n2-c2ccc(Br)cc2)cc1,i,i,i
COc1ccc(-c2nc(-c3ccc4c(c3)OCO4)[nH]c2-c2ccc(OC)cc2)cc1,i,i,87
SMILES,Mtb hypoxia rep,Sa RN4220 lethal,ugtP null kill
COc1cc(C(=O)Sc2ccc(Cl)cc2)cc(OC)c1OC,nt,i,93
CC(C)COC(=O)c1ccc(N2C(=O)c3ccccc3C2=O)cc1,i,i,i
COC(=O)C1=C(c2ccc(-c3ccccc3)c(F)c2)CC2CCC1N2C(=O)N1CCCCC1 (stereo not given),i,i,i
COC(=O)C1=C(c2ccc(OC(F)(F)F)cc2)CC2CCC1N2C(=O)N1CCCC1 (stereo not given),i,i,i
Cc1nn(-c2ccccc2)c2c1C1(C(=O)N3c4c(cccc41)C(C)CC3(C)C)C(C#N)=C(N)O2 (stereo not given),i,95.7,91.7
Cc1ccc(/C=C2/Sc3ccccc3N(CC(=O)NCC3CCCO3)C2=O)cc1 (stereo not given),i,i,i
C[n+]1c2n(c3ccccc31)N=C(c1cc(C(C)(C)C)c(O)c(C(C)(C)C)c1)CS2,nt,99.3,98.1
COc1ccc(-c2csc(NC(=O)c3ccccc3NS(=O)(=O)c3ccc(F)c(F)c3)n2)cc1,i,89,i
Cc1ccc(-c2csc(N(CC3CCCO3)C(=O)c3ccco3)n2)cc1 (stereo not given),i,i,i
COc1ccc([N+](=O)[O-])cc1NC(=S)NC(C)=O,i,i,i
O=C(O)c1cccc(-n2c(/C=C/c3ccccc3)nc3ccccc3c2=O)c1,i,97,100
CC(=NNC(=O)c1ccc(-c2ccccc2)cc1)c1cccc(O)c1,i,i,i
COc1ccc(-c2csc3ncnc(N4CCN(S(=O)(=O)c5ccc(C(C)=O)cc5)CC4)c23)cc1,i,i,i
Oc1cc(-c2cccnc2)cc2cccnc12,i,100,100
Cc1ccc(S(=O)(=O)N(C)C(=NS(=O)(=O)c2ccccc2)c2ccccc2)cc1,i,i,i
C=CCN1C(=O)/C(=C/c2ccc(OC(C)=O)c(OCC)c2[N+](=O)[O-])SC1=S,i,99,100
COc1cc2c(cc1NC(=O)Nc1ccccc1)oc1ccccc12,i,i,84
CN1C2CCC1CC(OC(=O)C1C=Nc3ccccc31)C2 (stereo not given),i,i,i
COc1ccc(-c2cc3ccccc3s2)cc1C1C2C=CCC(C)C2C(=O)N1Cc1ccccc1 (stereo not given),i,i,i
CCCOc1nc(SCCC)nc2c1cnn2-c1ccccc1,i,i,93
